# Source: PubChem BioAssay
# Inconclusive results are not listed. Activity calls are given as the source filed them. Unless noted, how the calls were made is not given here.
# Tests used:
# [1] = stimulators of insulin release from INS-1E, primary screen, cell-based, 5 mM glucose, NPC library (AID 1117329;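 active means compound raises insulin release from rat beta cells at 5 mM glucose, no numeric limit stated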); conditions: rat INS-1E insulin secretion, at 10 µM, stronger effect = higher value
# [2] = growth inhibition of GSK3B-pretreated HCT116 cells – cell-based, CellTiter-Glo, 0.2 to 20 µM (AID 1117336;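 active means compounds lowering colon cancer cell viability after pretreatment blocking the GSK3B kinase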); conditions: HCT116 viability after GSK3B inhibitor, at 20 µM, stronger effect = higher value
# [3] = inhibition of endothelial tube formation, primary screen, imaging, VEGF stimulated, CD31 staining, tube area, NPC library (AID 1117340;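 active means compound that reduces growth-factor-driven endothelial tube area in a mixed cell culture, no cutoff stated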); conditions: VEGF-stimulated ADSC/ECFC co-culture, at 10 µM, stronger effect = higher value
# [4] = GLP1 release stimulators, primary, NCI-H716, NPC library (AID 1117341;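 active means compound raises GLP1 secretion from the human gut endocrine cells, with no numeric limit stated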); conditions: NCI-H716 cells, at 10 µM, stronger effect = higher value
# [5] = HCT116 colon cancer cell growth inhibition, primary screen, CellTiter-Glo luminescence, NPC library (AID 1117342;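 active means compounds that lower survival of HCT116 colon cancer cells in the luminescence readout, no numeric limit stated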); conditions: at 20 µM (top of the series)
# [6] = reduced SW480 viability measured with CellTiter-Glo, NPC library, primary (AID 1117343;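 active means compounds that lower viability of the colon cancer cells in the luminescence readout, with no numeric limit stated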); conditions: CellTiter-Glo luminescence; at 20 µM (top of the series)
# [7] = NPC library primary testing for decreased DLD-1 cell viability via CellTiter-Glo (AID 1117346;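 active means compounds that lower survival of DLD-1 colon cancer cells in the luminescence readout, no cutoff given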); conditions: DLD-1 viability, CellTiter-Glo luminescence; at 20 µM (top of the series)
# [8] = modulation of C. elegans fzo-1 (AID 1259413);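 further: fzo-1 mutant C. elegans worms in liquid wells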; conditions: C. elegans fzo-1 modulator screen, mean read-out; stronger effect = higher value
# [9] = EMT-state selective cytotoxicity in co-culture – imaging, PC-3E GFP, TEM4-18 mCherry, primary screen (AID 1345086;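 active means compounds killing one labelled cell type while sparing the other, by normalised counts and ratio limits, not self-fluorescent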;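 on all read-outs here: cells exposed to compound for 72 h before imaging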;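 on red/green cell ratio (normalised): normalised mesenchymal count divided by normalised epithelial count so high means epithelial killing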); conditions: PC-3E GFP / TEM4-18 mCherry co-culture, imaging cell counts, at 1 µM; for red/green cell ratio (normalised): actives lie on both sides, counts scaled to control wells, 1 = unselective
# [10] = viability loss in pontine glioma line – cell-based, SU-DIPG-XIII, MIPE4.0, CellTiter-Glo, qHTS, dose response (AID 1347061; cut-off not given, nearly all actives have AC50 up to about 37 µM;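 further: cells exposed to compound for 48 hours before readout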); conditions: CellTiter-Glo ATP luminescence
# [11] = viability loss in pontine glioma line – cell-based, SU-DIPG-IV, MIPE4.0, CellTiter-Glo, qHTS, dose response (AID 1347063; cut-off not given, nearly all actives have AC50 up to about 30 µM;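 further: compound exposure lasted 48 hours before the viability readout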); conditions: CellTiter-Glo ATP luminescence
# [12] = viability loss in pontine glioma line – cell-based, SU-DIPG-XVII, MIPE5.0, CellTiter-Glo, qHTS, dose response (AID 1347060; cut-off not given, nearly all actives have AC50 up to about 26 µM;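 on AC50: cells exposed to compound for 48 hours before viability readout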); conditions: CellTiter-Glo ATP luminescence
# [13] = viability loss in pontine glioma line – cell-based, SU-DIPG-XIII, MIPE5.0, CellTiter-Glo, qHTS, dose response (AID 1347064; cut-off not given, nearly all actives have AC50 up to about 23 µM;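 on AC50: cells exposed to compound for 48 hours before the viability read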); conditions: CellTiter-Glo ATP luminescence
# [14] = viability loss in pontine glioma line – cell-based, JHH-DIPG-1, MIPE4.0, CellTiter-Glo, qHTS, dose response (AID 1347062; cut-off not given, nearly all actives have AC50 up to about 27 µM;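 on AC50: cells exposed to compound for two days before readout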); conditions: JHH-DIPG-1 viability, CellTiter-Glo ATP luminescence
# [15] = test system: Aerobactin synthetase IucA (Klebsiella pneumoniae); assay: inhibition of K. pneumoniae IucA enzyme – biochemical, Tocris library, absorbance (AID 1345561); conditions: purified IucA enzyme assay, absorbance (OD) read-out; stronger effect = lower value;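 tested at 8 µM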;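 further: 100% = enzyme without compound and 0% = no enzyme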
# [16] = measured here: epithelial PC-3E GFP cell survival
# [17] = measured here: mesenchymal TEM4-18 mCherry cell survival
structure (smiles),measurement,setting,value
Cc1nc2n(c(=O)c1CCN1CCC(c3noc4cc(F)ccc34)CC1)CCCC2,insulin secretion stimulation,[1],2.5% (inactive)
same,viability decrease,[2],5.9% (inactive)
same,tube area decrease,[3],24.9% (inactive)
same,GLP1 secretion stimulation,[4],2.3% (inactive)
same,inhibition of viability,[5],24.2% (inactive)
same,viability decrease (inhibition),[6],41.5% (inactive)
same,viability decrease (inhibition),[7],10.7% (inactive)
same,mean signal,[8],241 (inactive)
same,red/green cell ratio (normalised),[9],0.98 (inactive)
same,normalised cell number,[9]; [16],1.02
same,normalised cell number,[9]; [17],1
same,outcome,[10],inactive
same,outcome,[11],inactive
Cc1ccsc1C(=CCCN1CCC[C@@H](C(=O)O)C1)c1sccc1C,insulin secretion stimulation,[1],0.1% (inactive)
same,viability decrease,[2],-15.1% (inactive)
same,tube area decrease,[3],-6.2% (inactive)
same,GLP1 secretion stimulation,[4],2.2% (inactive)
same,inhibition of viability,[5],25% (inactive)
same,viability decrease (inhibition),[6],-16.3% (inactive)
same,viability decrease (inhibition),[7],2.5% (inactive)
same,mean signal,[8],213 (inactive)
same,outcome,[12],inactive
same,outcome,[13],inactive
O=C1Nc2ccc(Cl)cc2[C@@](C#CC2CC2)(C(F)(F)F)O1,insulin secretion stimulation,[1],11.3% (inactive)
same,viability decrease,[2],86.5% (active)
same,tube area decrease,[3],-16% (inactive)
same,GLP1 secretion stimulation,[4],21% (active)
same,inhibition of viability,[5],87.9% (active)
same,viability decrease (inhibition),[6],114% (active)
same,viability decrease (inhibition),[7],49.4% (inactive)
same,mean signal,[8],218 (inactive)
same,outcome,[14],inactive
same,AC50,[11],29.6 µM (active)
Cc1nc2n(c(=O)c1CCN1CCC(c3noc4cc(F)ccc34)CC1)CCC[C@H]2O,insulin secretion stimulation,[1],1.1% (inactive)
same,viability decrease,[2],-7.1% (inactive)
same,tube area decrease,[3],8.8% (inactive)
same,GLP1 secretion stimulation,[4],-0.7% (inactive)
same,inhibition of viability,[5],20.5% (inactive)
same,viability decrease (inhibition),[6],-9.1% (inactive)
same,viability decrease (inhibition),[7],-6.6% (inactive)
same,red/green cell ratio (normalised),[9],1.17 (inactive)
same,normalised cell number,[9]; [16],0.84
same,normalised cell number,[9]; [17],0.98
Cn1c(NCCN(CCO)CCCc2ccc([N+](=O)[O-])cc2)cc(=O)n(C)c1=O,insulin secretion stimulation,[1],-5.7% (inactive)
same,viability decrease,[2],38.3% (inactive)
same,tube area decrease,[3],1.8% (inactive)
same,GLP1 secretion stimulation,[4],2.9% (inactive)
same,inhibition of viability,[5],26.6% (inactive)
same,viability decrease (inhibition),[6],44.3% (inactive)
same,viability decrease (inhibition),[7],14.1% (inactive)
same,mean signal,[8],242 (inactive)
same,outcome,[12],inactive
same,AC50,[11],20.9 µM (active)
same,outcome,[13],inactive
COc1cc(-c2ccc(=O)[nH]n2)ccc1OC(F)F,insulin secretion stimulation,[1],0.6% (inactive)
same,viability decrease,[2],-6.05% (inactive)
same,tube area decrease,[3],99.9% (active)
same,GLP1 secretion stimulation,[4],11.6% (inactive)
same,inhibition of viability,[5],-6.7% (inactive)
same,viability decrease (inhibition),[6],11.4% (inactive)
same,viability decrease (inhibition),[7],4.45% (inactive)
same,mean signal,[8],244 (inactive)
same,remaining activity,[15],112% (inactive)
NC(=O)OCC(COC(N)=O)c1ccccc1,insulin secretion stimulation,[1],0.3% (inactive)
same,viability decrease,[2],-7.4% (inactive)
same,tube area decrease,[3],-7.6% (inactive)
same,GLP1 secretion stimulation,[4],-3% (inactive)
same,inhibition of viability,[5],4.1% (inactive)
same,viability decrease (inhibition),[6],-7.2% (inactive)
same,viability decrease (inhibition),[7],-12% (inactive)
same,mean signal,[8],234 (inactive)
same,remaining activity,[15],104% (inactive)
same,outcome,[12],inactive
same,outcome,[10],inactive
same,outcome,[14],inactive
Cc1nc2ccc(CN(C)c3ccc(C(=O)N[C@@H](CCC(=O)O)C(=O)O)s3)cc2c(=O)[nH]1,insulin secretion stimulation,[1],-5.7% (inactive)
same,viability decrease,[2],83.7% (active)
same,tube area decrease,[3],62.5% (active)
same,GLP1 secretion stimulation,[4],1% (inactive)
same,inhibition of viability,[5],78.2% (active)
same,viability decrease (inhibition),[6],117% (active)
same,viability decrease (inhibition),[7],56.2% (active)
same,mean signal,[8],269 (inactive)
same,outcome,[12],inactive
same,outcome,[14],inactive
same,outcome,[13],inactive
Cc1nccn1CC1CCc2c(c3ccccc3n2C)C1=O (centres undefined),insulin secretion stimulation,[1],-1.6% (inactive)
same,viability decrease,[2],-7% (inactive)
same,tube area decrease,[3],1.5% (inactive)
same,GLP1 secretion stimulation,[4],-1.9% (inactive)
same,inhibition of viability,[5],24.8% (inactive)
same,viability decrease (inhibition),[6],-3.2% (inactive)
same,viability decrease (inhibition),[7],-8% (inactive)
same,mean signal,[8],237 (inactive)
same,outcome,[14],inactive
CC(=O)[C@]1(O)Cc2c(O)c3c(c(O)c2[C@@H](O[C@H]2C[C@H](N)[C@H](O)[C@H](C)O2)C1)C(=O)c1ccccc1C3=O,insulin secretion stimulation,[1],-1.8% (inactive)
same,viability decrease,[2],84% (active)
same,tube area decrease,[3],85.6% (active)
same,GLP1 secretion stimulation,[4],-0.2% (inactive)
same,inhibition of viability,[5],68.9% (active)
same,viability decrease (inhibition),[6],84.7% (active)
same,viability decrease (inhibition),[7],85.5% (active)
same,mean signal,[8],267 (inactive)
same,AC50,[12],0.372 µM (active)
same,AC50,[10],3.32 µM (active)
same,AC50,[14],0.526 µM (active)
same,AC50,[11],0.662 µM (active)
same,AC50,[13],11.8 µM (active)
C[n+]1c2cc(N)ccc2cc2ccc(N)cc21 (tested in a mixture with another compound),insulin secretion stimulation,[1],0.4% (inactive)
same,viability decrease,[2],70.5% (active)
same,tube area decrease,[3],-105% (inactive)
same,GLP1 secretion stimulation,[4],5.7% (inactive)
same,inhibition of viability,[5],83.8% (active)
same,viability decrease (inhibition),[6],68.8% (active)
same,viability decrease (inhibition),[7],95.2% (active)
same,red/green cell ratio (normalised),[9],0.5 (inactive)
same,normalised cell number,[9]; [16],0.56
same,normalised cell number,[9]; [17],0.28
Nc1nc(F)nc2c1ncn2[C@@H]1O[C@H](CO)[C@@H](O)[C@@H]1O,insulin secretion stimulation,[1],-0.6% (inactive)
same,viability decrease,[2],12.6% (active)
same,tube area decrease,[3],106% (active)
same,GLP1 secretion stimulation,[4],-2% (inactive)
same,inhibition of viability,[5],38% (inactive)
same,viability decrease (inhibition),[6],17.2% (inactive)
same,viability decrease (inhibition),[7],19.4% (inactive)
same,mean signal,[8],243 (inactive)
same,remaining activity,[15],101% (inactive)
same,AC50,[12],10.5 µM (active)
CCOc1cc(N)c(Cl)cc1C(=O)NCC1CN(Cc2ccc(F)cc2)CCO1 (centres undefined),insulin secretion stimulation,[1],-0.4% (inactive)
same,viability decrease,[2],71.6% (active)
same,tube area decrease,[3],5.1% (inactive)
same,GLP1 secretion stimulation,[4],4.9% (inactive)
same,inhibition of viability,[5],46.1% (inactive)
same,viability decrease (inhibition),[6],44.8% (inactive)
same,viability decrease (inhibition),[7],24% (inactive)
same,mean signal,[8],261 (inactive)
same,outcome,[10],inactive
same,outcome,[14],inactive
same,outcome,[11],inactive
same,outcome,[13],inactive
O=c1[nH]cnc2c1ncn2[C@H]1CC[C@@H](CO)O1,insulin secretion stimulation,[1],3.9% (inactive)
same,viability decrease,[2],-9% (inactive)
same,tube area decrease,[3],-4.4% (inactive)
same,GLP1 secretion stimulation,[4],3.6% (inactive)
same,inhibition of viability,[5],-3.4% (inactive)
same,viability decrease (inhibition),[6],-7.8% (inactive)
same,viability decrease (inhibition),[7],-6.1% (inactive)
same,mean signal,[8],237 (inactive)
same,outcome,[10],inactive
